According to PubChem BioAssay AID1159580 (chemical genetic matrix, 2015):
In all, about 5,500 compounds went through this assay and about 2,000 (36%) were called active. Not shown: some 18% with an inconclusive outcome. Cut-off read from the data, not from the text of the source: active = normalized growth mostly below about 0.91 (no sharp cut-off); inconclusive = no clear call, values can overlap the other calls; inactive = mostly above about 0.92. The list shows a part of the results.

Experiment: chemical genetic growth profiling, strain panel (AID 1159580);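 note: tested at 20 µM; growth read once vehicle control cultures reached saturation at 30 °C; 1 = growth at the plate median or of vehicle wells; lower values mean less growth of the strain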
Conditions: growth OD

Measured: normalized growth

C1CNCCN1
inactive: S. cerevisiae deletion strains, locus YJR066W, strain TOR1, hits give low values 0.957 | S. cerevisiae deletion strains, locus YJR075W, strain HOC1, hits give low values 1.02 | S. cerevisiae deletion strains, locus YKL009W, strain mrt4, hits give low values 0.989 | S. cerevisiae deletion strains, locus YKL068W, hits give low values 0.999 | S. cerevisiae deletion strains, locus YKL085W, strain MDH1 (second series), hits give low values 1.01 | S. cerevisiae deletion strains, locus YKL085W, strain MDH1, hits give low values 1.01 | S. cerevisiae deletion strains, locus YKL160W, strain elf1, hits give low values 1.02 | S. cerevisiae deletion strains, locus YKL190W, strain CNB1, hits give low values 1 | S. cerevisiae deletion strains, locus YKR001C, strain vps1, hits give low values 1 | S. cerevisiae deletion strains, locus YKR026C, strain gcn3, hits give low values 1.01 | S. cerevisiae deletion strains, locus YKR091W, strain srl3, hits give low values 1.01 | S. cerevisiae deletion strains, locus YLL001W, strain dnm1, hits give low values 1.02 | S. cerevisiae deletion strains, locus YLL026W, hits give low values 1.01 | S. cerevisiae deletion strains, locus YLL041C, strain sdh2, hits give low values 1.02 | S. cerevisiae deletion strains, locus YLR027C, strain aat2, hits give low values 1.01 | S. cerevisiae deletion strains, locus YLR039C, strain RIC1, hits give low values 1.01 | S. cerevisiae deletion strains, locus YLR058C, strain SHM2, hits give low values 1.01 | S. cerevisiae deletion strains, locus YLR102C, strain apc9, hits give low values 0.994 | S. cerevisiae deletion strains, locus YLR113W, strain HOG1, hits give low values 1.02 | S. cerevisiae deletion strains, locus YLR221C, strain rsa3, hits give low values 1.01 | S. cerevisiae deletion strains, locus YLR258W, strain gsy2, hits give low values 1.01 | S. cerevisiae deletion strains, locus YLR262C, strain YPT6 (second series), hits give low values 1.03 | S. cerevisiae deletion strains, locus YLR262C, strain YPT6, hits give low values 1.02 | S. cerevisiae deletion strains, locus YLR268W, strain sec22, hits give low values 0.987 | S. cerevisiae deletion strains, locus YLR320W, strain mms22, hits give low values 1.02 | S. cerevisiae deletion strains, locus YLR330W, strain CHS5, hits give low values 1.01 | S. cerevisiae deletion strains, locus YLR342W, strain FKS1 (second series), hits give low values 1.02 | S. cerevisiae deletion strains, locus YLR342W, strain FKS1, hits give low values 1.02 | S. cerevisiae deletion strains, locus YLR357W, strain rsc2, hits give low values 1.02 | S. cerevisiae deletion strains, locus YLR370C, strain arc18, hits give low values 1.02 | S. cerevisiae deletion strains, locus YLR371W, strain rom2, hits give low values 0.997 | S. cerevisiae deletion strains, locus YLR384C, strain iki3, hits give low values 1.01 | S. cerevisiae deletion strains, locus YLR418C, strain cdc73, hits give low values 0.994 | S. cerevisiae deletion strains, locus YML016C, strain PPZ1, hits give low values 1.02 | S. cerevisiae deletion strains, locus YML032C, strain rad52, hits give low values 0.989 | S. cerevisiae deletion strains, locus YML120C, strain ndi1, hits give low values 1 | S. cerevisiae deletion strains, locus YML124C, strain tub3, hits give low values 0.999 | S. cerevisiae deletion strains, locus YMR058W, strain fet3, hits give low values 1.02 | S. cerevisiae deletion strains, locus YMR078C, strain ctf18, hits give low values 1 | S. cerevisiae deletion strains, locus YMR125W, strain sto1, hits give low values 1.03 | S. cerevisiae deletion strains, locus YMR129W, hits give low values 1.01 | S. cerevisiae deletion strains, locus YMR205C, strain PFK2, hits give low values 1.03 | S. cerevisiae deletion strains, locus YMR223W, strain ubp8, hits give low values 0.987 | S. cerevisiae deletion strains, locus YMR231W, strain pep5, hits give low values 1.02 | S. cerevisiae deletion strains, locus YMR263W, strain SAP30, hits give low values 1.01 | S. cerevisiae deletion strains, locus YMR307W, strain GAS1, hits give low values 1.04 | S. cerevisiae deletion strains, locus YNL067W, strain RPL9B, hits give low values 1.02 | S. cerevisiae deletion strains, locus YNL071W, strain lat1, hits give low values 1.01 | S. cerevisiae deletion strains, locus YNL128W, strain TEP1, hits give low values 1.01 | S. cerevisiae deletion strains, locus YNL153C, strain GIM3, hits give low values 1.02 | S. cerevisiae deletion strains, locus YNL183C, strain NPR1, hits give low values 0.975 | S. cerevisiae deletion strains, locus YNL209W, strain ssb2, hits give low values 1.02 | S. cerevisiae deletion strains, locus YNL233W, strain BNI4, hits give low values 1.01 | S. cerevisiae deletion strains, locus YNL248C, strain rpa49, hits give low values 1.01 | S. cerevisiae deletion strains, locus YNL250W, strain rad50, hits give low values 0.993 | S. cerevisiae deletion strains, locus YNL271C, strain bni1, hits give low values 1 | S. cerevisiae deletion strains, locus YNL298W, strain CLA4, hits give low values 0.985 | S. cerevisiae deletion strains, locus YNL307C, strain MCK1, hits give low values 0.996 | S. cerevisiae deletion strains, locus YNL322C, strain KRE1 (second series), hits give low values 1.02 | S. cerevisiae deletion strains, locus YNL322C, strain KRE1, hits give low values 1.01 | S. cerevisiae deletion strains, locus YNR049C, strain mso1, hits give low values 1.01 | S. cerevisiae deletion strains, locus YNR052C, strain pop2, hits give low values 1.01 | S. cerevisiae deletion strains, locus YOL006C, strain TOP1, hits give low values 1.06 | S. cerevisiae deletion strains, locus YOL012C, strain htz1 1.02 | S. cerevisiae deletion strains, locus YOL147C, strain pex11, hits give low values 0.985 | S. cerevisiae deletion strains, locus YOR001W, strain rrp6, hits give low values 1.01 | S. cerevisiae deletion strains, locus YOR061W, strain CKA2, hits give low values 1.01 | S. cerevisiae deletion strains, locus YOR069W, strain VPS5, hits give low values 1 | S. cerevisiae deletion strains, locus YOR070C, strain gyp1, hits give low values 1.03 | S. cerevisiae deletion strains, locus YOR080W, strain dia2, hits give low values 1.02 | S. cerevisiae deletion strains, locus YOR083W, strain WHI5, hits give low values 1.02 | S. cerevisiae deletion strains, locus YOR106W, strain vam3, hits give low values 1.02 | S. cerevisiae deletion strains, locus YOR136W, strain idh2, hits give low values 0.99 | S. cerevisiae deletion strains, locus YOR144C, strain elg1, hits give low values 1 | S. cerevisiae deletion strains, locus YOR184W, strain ser1, hits give low values 0.981 | S. cerevisiae deletion strains, locus YOR231W, strain MKK1, hits give low values 1.01 | S. cerevisiae deletion strains, locus YOR265W, strain rbl2, hits give low values 1.01 | S. cerevisiae deletion strains, locus YOR270C, strain vph1, hits give low values 1.01 | S. cerevisiae deletion strains, locus YOR290C, strain snf2, hits give low values 0.996 | S. cerevisiae deletion strains, locus YOR316C, strain cot1, hits give low values 0.997 | S. cerevisiae deletion strains, locus YPL051W, strain arl3, hits give low values 1.01 | S. cerevisiae deletion strains, locus YPL055C, strain LGE1, hits give low values 1.03 | S. cerevisiae deletion strains, locus YPL078C, strain atp4, hits give low values 1.01 | S. cerevisiae deletion strains, locus YPL106C, strain sse1, hits give low values 1.01 | S. cerevisiae deletion strains, locus YPL240C, strain hsp82, hits give low values 1.03 | S. cerevisiae deletion strains, locus YPL256C, strain CLN2, hits give low values 0.996 | S. cerevisiae deletion strains, locus YPR119W, strain clb2, hits give low values 0.985 | S. cerevisiae deletion strains, locus YPR141C, strain kar3, hits give low values 0.992 | S. cerevisiae deletion strains, locus YPR163C, strain tif3, hits give low values 0.997 | S. cerevisiae deletion strains, locus YPR167C, strain met16, hits give low values 0.985 | S. cerevisiae deletion strains, strain wtn01, hits give low values 0.993 | S. cerevisiae strains, strain wild type, hits give low values 0.999
